High-throughput results deposited in PubChem by National Center for Advancing Translational Sciences (NCATS).
LmPK inh: LmPK (Leishmania mexicana) enzyme inhibition. Q27686. 290,000 tested, 0.37% active. purified LmPK, Kinase-Glo ATP luminescence, 1 h. Potency, µM (highest dose often 57.5 µM), actives largely listed as inhibitors
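ATP generated from ADP (0.1 mM) and PEP (0.5 mM) by 0.1 nM LmPK over 1 h at room temperature (pH 7.2 imidazole buffer) was detected by coupled luciferase luminescence. Values were normalized to uninhibited and no-enzyme wells.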
Shiga inhibitor: inhibitors of Shiga toxin in Vero cells. 290,000 tested, 9.2% active. inhibition, % at 38.7 µM. Vero cells, Shiga toxin protein synthesis inhibition reporter. AID 2315; in the data active = inhibition mostly above about 28%, no sharp cut-off; inactive = mostly below about 43%
Giardia FBPA inh: Giardia lamblia aldolase inhibition. A8B2U2. purified Giardia FBPA. 290,000 tested, 0.71% active. Potency, µM (top dose mostly 59.6 µM), usual class: inhibitors. AID 2451; note: nearly all actives have a fitted effect of over 55% in size
Target sequence (A8B2U2 whole entry, looked up): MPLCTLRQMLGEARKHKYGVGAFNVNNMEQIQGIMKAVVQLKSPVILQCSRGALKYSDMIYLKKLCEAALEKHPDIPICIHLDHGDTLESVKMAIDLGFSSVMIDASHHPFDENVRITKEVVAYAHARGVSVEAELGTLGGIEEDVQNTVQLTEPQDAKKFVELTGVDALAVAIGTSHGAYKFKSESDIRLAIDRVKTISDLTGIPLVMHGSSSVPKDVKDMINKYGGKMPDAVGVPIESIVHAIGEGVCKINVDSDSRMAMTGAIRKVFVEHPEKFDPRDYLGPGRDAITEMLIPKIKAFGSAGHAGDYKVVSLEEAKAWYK
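40 nM FBPA preincubated 10 min at RT with compound (up to 57.5 uM final), then substrate plus GAPDH/TPI/NAD/arsenate coupling and diaphorase/resazurin added. Fluorescence read after 20 min at RT, 525/598 nm.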
Tb PYK inh: inhibitors of Trypanosoma brucei pyruvate kinase. Q57TT1. TbPYK enzyme, Kinase-Glo Plus ATP luminescence, 45 min. Potency, µM (titrated, usually from 76.8 µM), hits mostly inhibitors. 410,000 tested, 0.12% active; note: nearly all actives have a fitted effect of over 50% in size
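Enzyme and substrate buffer are dispensed first and compound is pin-transferred. ADP at 130 uM final then starts the reaction, which runs 45 min at room temperature. Detection reagent is added for 10 min before luminescence is imaged.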
RE007 growth inh: less growth of the S. pombe RE007 Vpr strain. S. pombe RE007 Vpr strain, BacTiter-Glo ATP luminescence, 24 h. Potency, µM (series often up to 92.2 µM), most hits filed as inhibitors. 360,000 tested, 0.21% active; active = well fitted falling curve with a large enough effect; inconclusive = small, poorly fitted or top-dose-only effect; inactive = no such curve, though single readings can be large or run the other way; note: nearly all actives have a fitted effect of over 50% in size
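Fission yeast RE007 carrying one integrated HIV-1 vpr copy, seeded at OD 0.01 in PMG+AL medium with 23 nL pinned compound. Grown 24 h at 30 degrees; viability read by BacTiter-Glo luminescence after 5 min.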
CHX counter: affects cycloheximide protein synthesis inhibition readout, counter-screen; max response, %; 300,000 tested, 12% active; AID 2314; cell reporter, cycloheximide protein synthesis inhibition counterscreen; in the data active = max response mostly above about 13%, no sharp cut-off; inactive = mostly below about 14%; note: read at 38.3 µM for the half of the compounds with a filed dose
Hits are given with their value; 0 = inactive; ? = inconclusive; - = no result given; ! = a repeat was not active; [ ] = another dose, or the depositor's remark. This excerpt belongs to a sample that is enriched for hits. Unless noted, calls come from the whole dose curve; as a rule, active = well fitted curve in the direction sought with a large enough effect; inconclusive = small, poorly fitted or top-dose-only effect, or another doubt; inactive = no such curve, though single readings can be large; an effect the other way counts as inactive or inconclusive.

SMILES | LmPK inh | Shiga inhibitor | Giardia FBPA inh | Tb PYK inh | RE007 growth inh | CHX counter
CCC(=O)Nc1ccc(NC(=S)NC(=O)c2oc3ccccc3c2C)cc1 | 0 | 0 | 0 | 0 | 0 | 0
Cc1cccc(Nc2nc3ccccc3s2)c1C | 0 | 99.5 | 0 | 0 | 0 | 49.2
O=C(NCc1cccs1)C1CC(c2ccc(Cl)c(Cl)c2)=NO1 (configuration not stated) | 0 | 0 | 0 | 0 | 0 | 0
Cc1cc(C)c(NC(=O)Cn2c(=O)n(-c3cccc(C(F)(F)F)c3)c(=O)c3c(C)c(C)sc32)c(C)c1 | - | - | - | 0 | - | -
O=C(N=Nc1c(O)[nH]c2ccc([N+](=O)[O-])cc12)c1ccccc1Cl | 0 | 0 | 0 | 0 | 0 | 0
COc1ccccc1NNC(=O)c1cc(C(C)(C)C)nn1Cc1ccccc1 | 0 | 61 | 0 | 0 | 0 | 30
C=CCOn1c(=O)c(-c2ccccc2)[n+]([O-])c2ccccc21 | 0 | 0 | 0 | 0 | 0 | 0
COc1ccc(OCCOCCN2CCN(C)CC2)cc1 | 0 | 0 | ? | 0 | 0 | 0
Cc1ccc2c(CSc3nc4ccccc4c(=O)n3CCCO)cc(=O)oc2c1C | 0 | 109 | 0 | 0 | 0 | 0
CS(=O)(=O)N1N=C(c2ccc(Br)cc2)CC1c1ccc2c(c1)OCO2 (configuration not stated) | 0 | 83 | 0 | 0 | 0 | 45
COc1ccc(-c2ccc(CNCc3ccccn3)o2)cc1Cl | 0 | 0 | ? | - | - | 13
N#CCSc1nnc(-c2sc3ccccc3c2Cl)o1 | 0 | 0 | 0 | 0 | ? | 42
Cc1ccc(C(=O)N/N=C2\CCCc3ccccc32)c(C)c1 | 0 | 71 | 0 | 0 | 0 | 49
O=C(Nc1ccc2c(c1)CCCN2C(=O)c1cccs1)c1ccccc1Cl | - | - | - | 0 | - | -
Cc1ccc(N=Nc2c(N)n[nH]c2N)cc1 | 0 | 49 | 0 | 0 | 0 | 41
CCOc1ccccc1N1CSC2=C(C#N)C(c3c(OC)ccc4ccccc34)CC(=O)N2C1 (configuration not stated) | 0 | 0 | 6.3µM | 3.5µM | 0 | 0
CCOC(=O)c1ccc(Nc2ncnc3ccc(C)cc23)cc1 | 0 | 0 | 0 | 0 | 0 | 0
CCCNC(=O)c1ccc(COc2ccc(Cl)cc2)o1 | 0 | 0 | 0 | 0 | 0 | 0
Cc1cccc(Cn2cnc3c(cnn3-c3ccc(Cl)cc3)c2=O)c1 | - | - | - | 0 | - | -
CCCCCn1cnc2sc(-c3ccccc3)cc2c1=O | 0 | 61 | 0 | 0 | 0 | 47
Cc1occc1C(=O)NNC(=O)c1ccccc1F | ? | 0 | 0 | 0 | 0 | 23.3
O=C(CCOc1ccccc1)N(Cc1cccnc1)c1nc2c(Cl)cccc2s1 | - | - | - | 0[15.4 µM] | - | -
CC1=NNC(=O)C1CC(=O)N/N=C/c1sccc1C (configuration not stated) | 0 | 0 | 0 | 0 | 0 | 0
CSc1n[nH]c(NCc2ccc(Cl)cc2)n1 | 0 | 51 | 0 | - | 0[3.69 µM] | 15
O=C(NCCc1c[nH]c2ccccc12)Nc1ccccc1C(F)(F)F | - | - | - | 0 | - | -
SMILES | LmPK inh | Shiga inhibitor | Giardia FBPA inh | Tb PYK inh | RE007 growth inh | CHX counter
O=C(Nc1ccc(-c2nc3ccccc3o2)cc1)c1cc(-n2cnnc2)ccc1Cl | 0 | 56 | 0 | 0 | 0 | 23
COc1ccc(Oc2c(C(F)(F)F)oc3c(CN4CCCC(C)C4)c(O)ccc3c2=O)cc1 (configuration not stated) | - | - | - | 0 | - | -
Cc1ccc(Nc2cc(C)nc(-c3ccccc3)n2)cc1 | 0 | 91.0 | 0 | 0 | 0 | 41.9
CCOC(=O)c1[nH]c2ccc(OC)cc2c1NC(=O)c1ccccc1C(=O)O | 0 | 63.7 | 0 | 0 | 0 | 34.9
c1ccc(CSc2nnc3ccc(-c4ccco4)nn23)nc1 | 0 | 66.7 | 0 | 0 | 0 | 34.1
CCOC(=O)c1sc(NC(=S)NC(=O)c2ccc(OC)cc2)nc1C | 0 | 0 | ? | 0 | 0 | 0
COc1cc(-c2nnc(SCC(=O)Nc3ccc(F)c(Cl)c3)o2)cc(OC)c1OC | - | - | - | 0 | - | -
Cc1ccc(Nc2cc(-n3cccn3)ncn2)c(C)c1 | 0 | 0 | 0 | 0 | 0 | 28
C#CCN(CC=C)C(=O)CCc1nnc(COc2ccccc2)o1 | 0 | 59.0 | 0 | 0 | 0 | 41.7
Cc1cccc(Nc2ncnc3nc[nH]c23)c1 | 0 | 65 | 0 | 0 | 0 | 39
O=C(NC(=S)Nc1ccc2c(c1)OCCO2)c1ccccc1 | 0 | 73.2 | 0 | 0 | 0 | 55.4
O=C(OCc1csc(Nc2ccccc2)n1)c1ccc(Cl)cc1 | 0 | 0 | 0 | 0 | 0 | 0
